hgDAF-12 ag: hgDAF-12 agonism, primary luciferase screen. AID 687014. actives 1.8% (n = 370,000). activation, % at 6.8 µM. HEK293 GAL4-hgDAF12 UAS-luciferase reporter, agonist luminescence; normalized to butyrate control;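 active means activation above a cutoff set at the mean of all screened compounds plus 3 SD, cut at about 10% in these data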;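 further: 0% = DMSO wells and 100% = sodium butyrate wells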
DAX1 inh-1: NR0B1 (DAX1) inhibition | P51843 | inhibition, % at 6.75 µM | actives 0.99% (n = 340,000) | HEK293 Gal4-DAX1 luciferase reporter, luminescence;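 active means inhibition above the mean over all tested compounds plus 3 SD, cut at about 4.2% in these data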;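 further: 0% = DAX1-transfected cells with DMSO and 100% = empty-vector control cells with DMSO; inhibition shows as a rise in luminescence from relieved DAX1 repression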
DAX1 inh-2: inhibitors of DAX1 repression of SF-1 activated StAR promoter; HEK293T StAR-luciferase reporter, SF-1/DAX-1 repression relief; inhibition, % at 6.8 µM; actives 1.1% (n = 370,000);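 active means inhibition above the mean over all tested compounds plus 3 SD, cut at about 3.6% in these data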;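 further: 0% = DAX-1 cells with DMSO and 100% = cells lacking DAX-1 with DMSO; higher inhibition means more luminescence from relief of DAX-1 repression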
GAA850 FXN act: frataxin GAA850 promoter activation; HEK293 lucGAA850 FXN promoter luciferase reporter, 24 h; percent of 10 µM SAHA response; activation, % at 6 µM; actives 0.56% (n = 360,000);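 active means activation above the average of all compounds screened plus 3 SD, cutoff fixed separately per campaign, cut at about 7.5% in these data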;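 further: 0% = DMSO wells and 100% = 10 µM SAHA wells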
ssDAF-12 act: activators of S. stercoralis DAF-12 nuclear receptor; HEK293 ssDAF-12/GRIP1 lit1-tk-luc reporter, luminescence; % of 3 µM dafachronic acid response; actives 1% (n = 370,000); AID 652126; activation, % at 6.8 µM;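 active means activation above the mean over all tested compounds plus 3 SD, cut at about 0.9% in these data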;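 further: 0% = DMSO-only wells and 100% = 3 µM delta7-dafachronic acid wells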
hcDAF12 agonist: activators of H. contortus DAF-12 nuclear receptor; activation, % at 6.8 µM; actives 1.4% (n = 370,000); AID 652067; HEK293 hcDAF-12 lit1-tk-luc reporter, luminescence; 0% DMSO, 100% Δ7-dafachronic acid;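 active means activation above the mean of all tested compounds plus 3 SD, cut at about 5.5% in these data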;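 further: 100% = response to 3 µM Δ7-dafachronic acid high control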
hgDAF12 ag: confirmation of H. glycines DAF-12 agonists; HEK293 GAL4-hgDAF12 luciferase reporter, agonist mode; percent of butyrate response; shares compounds with hgDAF-12 ag; actives 80% (n = 3,300); activation, % at 6.8 µM;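 active means mean activation over triplicate wells above the hit cutoff derived from the earlier primary screen, cut at about 11% in these data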;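 further: 0% = DMSO low control and 100% = 2 mM sodium butyrate high control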
LXR ag 2: LXR-beta agonism as DAF-12 counter-screen; shares compounds with hgDAF-12 ag; HEK293 Gal4-LXR luciferase reporter, 24 h; activation, % at 6.8 µM; 3,300 tested, under 10 active; AID 743051;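 active means mean activation of the triplicate above a set limit carried over from the primary screen, none filed active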
Target sequence (P55055 whole entry, looked up, the tested form may be a part): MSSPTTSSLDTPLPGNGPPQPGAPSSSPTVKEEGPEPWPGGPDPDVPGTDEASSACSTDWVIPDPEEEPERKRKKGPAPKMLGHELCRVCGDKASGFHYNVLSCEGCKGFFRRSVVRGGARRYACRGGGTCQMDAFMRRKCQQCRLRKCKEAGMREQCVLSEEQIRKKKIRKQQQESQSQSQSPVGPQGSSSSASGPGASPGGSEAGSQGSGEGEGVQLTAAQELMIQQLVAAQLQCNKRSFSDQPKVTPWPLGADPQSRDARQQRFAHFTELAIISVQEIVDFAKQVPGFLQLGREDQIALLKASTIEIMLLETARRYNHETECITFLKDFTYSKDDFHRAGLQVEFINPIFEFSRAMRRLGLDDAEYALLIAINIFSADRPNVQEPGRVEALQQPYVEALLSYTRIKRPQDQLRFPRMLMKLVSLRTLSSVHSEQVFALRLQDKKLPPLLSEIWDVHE
* marks the source's active call; other numbers are inactive results; x = no result shown. Most compounds without a hit are left out; they make up all but 4.5% or so of the library.

SMILES | hgDAF-12 ag | DAX1 inh-1 | DAX1 inh-2 | GAA850 FXN act | ssDAF-12 act | hcDAF12 agonist | hgDAF12 ag | LXR ag 2
COc1ccc(C(O)c2nc(-c3cccs3)cs2)cc1 (stereo not given) | -1 | x | 0 | 2 | -1 | 1 | x | x
CCCOc1cccc(C(=O)Nc2ccc3c(c2)OCCO3)c1 | 19* | 0 | 2 | 3 | 1 | 6.3* | 20* | 1
COc1ccccc1C(C(C(=O)c1ccccc1)N1CCOCC1)N1CCOCC1 (stereo not given) | 14* | 0 | 0 | 2 | 0 | 2 | 0 | 0
CC(C)CN1CN(Cc2ccccc2)CNC1=S | -1 | -1 | 1 | 2 | -1 | 0 | x | x
C/C(=N\NC(=O)C1(C)CC1(Br)Br)c1cccc(NC(=O)c2ccc(C)o2)c1 (stereo not given) | 0 | -1 | -3 | -3 | -1 | -2 | x | x
COc1ccc(Nc2cc(C)nc(NCc3ccccc3)n2)cc1 | -5 | x | -1 | 0 | -3 | -2 | x | x
Cc1cc(C)cc(NC(=O)OC2CCC23CCCCC3)c1 (stereo not given) | 2 | x | -1 | x | -1 | 1 | x | x
O=C(Nc1ccc2sccc2c1)c1cccc(N2C(=O)CCC2=O)c1 | 17* | 1 | 4.2* | 4 | 0 | 2 | 13* | 0
COC(=O)c1ccc(COc2ccc(/C=N/Nc3cccc(C(=O)O)c3)cc2)cc1 | 17* | -2 | 2 | 6 | 1.4* | 3 | 13* | 1
Cc1ccc2nc(-c3ccc(NS(=O)(=O)c4c(C)n(C)c(=O)n(C)c4=O)cc3)sc2c1 | 20* | 6.3* | 3 | 3 | 0 | 5 | 17* | 1
Cc1csc(NC(=S)NC(=O)c2ccccc2)n1 | 16* | 3 | 1 | 6 | 0 | 5 | 16* | 1
CCCCOc1ccc(C2=CSC3=NCCN23)cc1[N+](=O)[O-] | 1 | 0 | -1 | 0 | -1 | -1 | x | x
Cc1cc(N/C=C\c2nnnn2-c2ccccc2)no1 | 6 | 1 | -1 | 2 | 0 | 1 | x | x
Nc1ccc2nc(SCc3cccc(F)c3)sc2c1 | 16* | 0 | 0 | 3 | -1 | 2 | 12* | 1
Cc1cc(F)ccc1C(=O)N1CCC(Oc2cccnc2)CC1 | 3 | x | -1 | x | 0 | -1 | x | x
Cc1nnc(SCC(=O)Nc2ccc(-c3nc4ccccc4s3)cc2)s1 | 20* | 3 | 4 | 3 | 1 | 6.0* | 20* | 1
CC(=O)Nc1ccc(N=Cc2ccc(OCc3ccccc3)cc2)cc1 | 14* | 1 | -1 | 3 | 0 | 5 | 11* | 0
C#CCNC(=O)C[C@H]1C[C@@]2(C(=O)OC)C(=C[C@H](COCc3ccccc3)O[C@@H]2C)N(CCc2ccc(OC)c(OC)c2)C1=O | 0 | x | -1 | x | -2 | -1 | x | x
Cc1ccc(C(=O)Nc2nnc(-c3ccco3)o2)cc1 | 14* | -2 | 3 | 5 | 0 | 5 | 10 | 0
O=C1NC(=O)c2cc(NC(=O)C3CCCO3)ccc21 (stereo not given) | 4 | 0 | 0 | 1 | -2 | 1 | x | x
O=C(/C=C/c1c[nH]c2ccccc12)c1ccccc1 | 16* | 2 | 1 | 5 | 1 | 5 | 20* | 1
O=C(O)c1ccc(NC(=O)C2C3CCC(O3)C2C(=O)O)cc1 (stereo not given) | 14* | 1 | 1 | 4 | 1.4* | 6.0* | 3 | 0
Clc1cccc(Nc2nc(-c3ccncc3)cs2)c1 | 14* | -1 | 1 | 7 | -1 | 2 | 7 | 0
Cc1ccc(-c2nnc(SCC(=O)Nc3ccc4c(c3)OCCO4)n2-c2ccc(C)cc2)cc1 | 4 | x | 0 | x | -1 | -2 | x | x
CN(C)c1ccc(/C=N/NC(=O)c2ccc(Cl)cc2)cc1 | 1 | -1 | 0 | 2 | -1 | 1 | x | x
SMILES | hgDAF-12 ag | DAX1 inh-1 | DAX1 inh-2 | GAA850 FXN act | ssDAF-12 act | hcDAF12 agonist | hgDAF12 ag | LXR ag 2
COc1ccc(-n2c(SCC(=O)Nc3cc(C)c(NC(=O)c4ccccc4)cc3OC)nnc2-c2ccco2)cc1 | -3 | x | -3 | x | 0 | 2 | x | x
CC(C)Cc1nnc(NC(=O)Nc2ccccc2)s1 | 21* | 0 | 2 | 5 | -2 | 2 | 14* | 0
Cc1nn(-c2ccccc2)c(/N=C/c2ccccc2O)c1-c1ccccc1 | 15* | 2 | 3 | 3 | 0 | 2 | 11* | 0
Cc1cc(C)nc(NC(=O)c2ccc(C)c([N+](=O)[O-])c2)n1 | 0 | -1 | 0 | 0 | -1 | -1 | x | x
CN(Cc1cnc2nc(N)nc(N)c2n1)c1ccc(C(=O)N[C@@H](CCC(=O)O)C(=O)O)cc1 | -11 | -3 | -4 | -8 | -2 | -3 | x | x
COCCNC(=O)C1(C)CCN(C(=O)c2cc(C(C)(C)C)nn2C)C1 (stereo not given) | 3 | x | 1 | 1 | -1 | 0 | x | x
O=C(NCCCN1CCOCC1)C(=O)N/N=C/c1ccc(F)cc1 | 1 | -1 | 0 | -1 | -2 | 1 | x | x
O=c1c2c(nc3cc(-c4ccc(Br)cc4)[nH]n13)CCCC2 | 14* | 6.3* | 3.7* | 8 | 1.4* | 1 | 20* | 1
CN(C)c1ccc(NC(=O)/C=C/c2ccccc2Cl)cc1 | 18* | 0 | 2 | 3 | -1 | 4 | 14* | 1
O=C(COc1ccc(Br)cc1Cl)NC(=S)N1CCc2ccccc21 | 13* | -1 | 1 | 3 | 1.0* | 6.2* | 4 | 0
O=C(COC(=O)c1ccccc1C(=O)c1ccccc1)NCc1ccc(F)cc1 | 16* | 0 | 1 | -2 | -1 | -1 | 2 | 0
CCOc1ccc(-c2cc(C(=O)NN=C3CCN(C)CC3)[nH]n2)cc1 | 13* | 0 | 3 | 4 | 1.1* | 6.0* | 3 | 0
COC(=O)C1=C(C)NC(C)=C(C(=O)OC)C1c1ccc2ccccc2n1 | -1 | 0 | 0 | 1 | 0 | 1 | x | x
COc1cccc(/C=N/NC(=S)Nc2cccc(C(=O)O)c2)c1O | 17* | -5 | 2 | 1 | -1 | -1 | 4 | 0
Cc1ccc(-c2nnc(SCc3ccccc3F)o2)cc1 | 16* | 3 | 4 | 3 | 1 | 5.7* | 15* | 1
C[C@@H]1[C@@H](c2ccccc2)c2cc3ccccc3nc2C(=O)C[C@@H]1C(=O)N1CCCC1 | 1 | x | 0 | x | -1 | -1 | x | x
N#C/C(=C(/O)c1ccco1)c1nc2ccccc2[nH]1 | 22* | 5.0* | 3.9* | 3 | 1.2* | 1 | 23* | 0
COc1cc(OC)c(C2=NOC(C(=O)N3CCc4ccccc4C3)C2)cc1Cl (stereo not given) | 14* | 0 | 0 | 0 | -1 | -1 | -4 | 0
